Source: PubChem BioAssay (EPA / NIEHS)
Inconclusive results are not listed. The source made the active and inactive calls. The calls were made as follows, unless noted: active = hit-call score of the fitted dose curve at least 0.9, where 1 is the maximum; inactive = score below 0.9.

Key:
[1] = TOX21_p53_BLA_p2_viability: Viability Assessment in the Tox21 HCT-116 p53 Agonism Beta-lactamase Assay, Phase 2 (AID 2283591; active = hit-call score of the fitted dose curve at least 0.9, where 1 is the maximum;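 also: compound exposure lasted 16 h at 37 °C; actives lower the ATP signal meaning cytotoxicity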)
Summary of the method: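 HCT116 p53-bla cells, 4000/well, dosed after 5 h plating (217-fold dilution of DMSO stocks) and incubated 16 h at 37C. Viability taken as cellular ATP by CellTiter-Glo luminescence after 30 min RT; signal loss marks cytotoxicity.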

[2] = molecular target: Cellular tumor antigen p53 (Homo sapiens) (UniProt P04637); test: TOX21_p53_BLA_p2_ratio: Tox21 HCT-116 p53 Agonism Beta-lactamase Assay, Ratio, Phase 2 (AID 2283592; active = hit-call score of the fitted dose curve at least 0.9, where 1 is the maximum)
Sequence of Cellular tumor antigen p53 (Homo sapiens) (P04637 whole entry, looked up): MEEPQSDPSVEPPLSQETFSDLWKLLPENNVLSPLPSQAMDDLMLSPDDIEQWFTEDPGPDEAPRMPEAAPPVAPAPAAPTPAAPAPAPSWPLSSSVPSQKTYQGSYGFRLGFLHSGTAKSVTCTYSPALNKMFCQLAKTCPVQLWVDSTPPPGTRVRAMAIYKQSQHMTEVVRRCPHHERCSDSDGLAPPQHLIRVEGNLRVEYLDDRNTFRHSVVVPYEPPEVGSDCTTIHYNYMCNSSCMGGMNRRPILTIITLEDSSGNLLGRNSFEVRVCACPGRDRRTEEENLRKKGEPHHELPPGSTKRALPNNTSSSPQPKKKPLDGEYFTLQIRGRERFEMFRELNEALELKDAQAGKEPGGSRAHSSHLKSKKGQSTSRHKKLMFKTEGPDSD
Summary of the method: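 In this cell-based reporter format, HCT116 cells were dosed with chemicals delivered from DMSO by 217-fold dilution and incubated 16 h at 37C. Emission at 460 and 530 nm after 2 h CCF4-AM loading provided the ratio, fitted upward versus DMSO.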

[3] = TOX21_p53_BLA_p3_viability: Viability Assessment in the Tox21 HCT-116 p53 Agonism Beta-lactamase Assay, Phase 3 (AID 2283593; active = hit-call score of the fitted dose curve at least 0.9, where 1 is the maximum;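 also: cells exposed to compound for 16 h before reading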)
Summary of the method: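 HCT116 cells, 4000/well, dosed 5 h after plating by pin transfer (217-fold dilution from DMSO stock) and incubated 16 h at 37C, 5% CO2. Viability read as ATP luminescence with CellTiter-Glo after 30 min at room temperature.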

[4] = molecular target: Cellular tumor antigen p53 (Homo sapiens) (UniProt P04637); test: TOX21_p53_BLA_p3_ratio: Tox21 HCT-116 p53 Agonism Beta-lactamase Assay, Ratio, Phase 3 (AID 2283596; active = hit-call score of the fitted dose curve at least 0.9, where 1 is the maximum)
Summary of the method: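 HCT116 p53-bla cells (4000/well) given compound in DMSO (217-fold dilution) after 5 h, incubated 16 h at 37C. CCF4-AM substrate 2 h at room temperature; 460/530 nm emission ratio, gain fitted against DMSO.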

[5] = TOX21_p53_BLA_p4_viability: Viability Assessment in the Tox21 HCT-116 p53 Agonism Beta-lactamase Assay, Phase 4 (AID 2283597; active = hit-call score of the fitted dose curve at least 0.9, where 1 is the maximum;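 also: hits lower the luminescence signal meaning cytotoxicity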)
Summary of the method: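 We seeded HCT116 p53 reporter cells at 4000/well and waited 5 h. We then added compounds in DMSO at a 217-fold dilution and incubated for 16 h. Viability was read as CellTiter-Glo luminescence after 30 min at RT.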

[6] = molecular target: Cellular tumor antigen p53 (Homo sapiens) (UniProt P04637); test: TOX21_p53_BLA_p4_ratio: Tox21 HCT-116 p53 Agonism Beta-lactamase Assay, Ratio, Phase 4 (AID 2283601; active = hit-call score of the fitted dose curve at least 0.9, where 1 is the maximum)
Summary of the method: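 HCT-116 p53 beta-lactamase reporter cells (4000/well) preincubated 5 h, then compound (217-fold dilution of DMSO stock) for 16 h at 37C. CCF4-AM substrate added 2 h at room temperature; 460/530 nm emission ratio fitted upward versus DMSO.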

[7] = CCTE_Shafer_MEA_dev_firing_rate_mean: CCTE's Neural Network Formation Assay for Mean Firing Rate, Shafer Lab (AID 2284031)
Summary of the method: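 Primary rat cortical neurons on 48-well, 16-electrode MEAs (PEI-coated, laminin at plating), exposed from day 0 with compound renewed at DIV 5 and 9. Spikes recorded DIV 5, 7, 9, 12; well-mean firing rate collapsed to trapezoidal AUC, loss-of-signal vs DMSO.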

[8] = CCTE_Shafer_MEA_dev_per_burst_spike_percent: CCTE's Neural Network Formation Assay for Percent of Spikes in a Burst, Shafer Lab (AID 2284032)
Summary of the method: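 Rat primary cortical neurons on 16-electrode MEA wells, dosed from plating day 0 for 12 days with renewal on DIV 5 and 9; spikes-in-bursts percentage averaged over bursting electrodes, collapsed as AUC across days 5, 7, 9, 12; loss direction versus DMSO.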

[9] = CCTE_Shafer_MEA_dev_active_electrodes_number: CCTE's Neural Network Formation Assay for Number of Active Electrodes, Shafer Lab (AID 2284040; active = hit-call score of the fitted dose curve at least 0.9, where 1 is the maximum)
Summary of the method: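 Rat cortical primary cultures, 1.5 x 10^5 cells/well, PEI-coated MEA, laminin drop. Continuous exposure DIV 0–12; full media/compound change DIV 5, 9. Readout: electrodes with mean firing ≥5 spikes/min; AUC across days; loss vs DMSO.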

[10] = CCTE_Shafer_MEA_dev_burst_rate: CCTE's Neural Network Formation Assay for Burst Rate, Shafer Lab (AID 2284042)
Summary of the method: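 Exposure ran continuously over 12 days of network development in rat cortical cultures, with compound refreshed during full media changes on DIV 5 and 9. Single-electrode bursts per recording time, well-mean over active electrodes, trapezoidal AUC across days 5–12, fitted downward relative to DMSO.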

[11] = CCTE_Shafer_MEA_dev_bursting_electrodes_number: CCTE's Neural Network Formation Assay for Number of Bursting Electrodes, Shafer Lab (AID 2284043; active = hit-call score of the fitted dose curve at least 0.9, where 1 is the maximum)
Summary of the method: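 Primary rat cortical neurons plated on 16-electrode MEA wells, exposed from day 0 with compound renewed at DIV 5 and 9. Electrodes bursting ≥1 burst per 2 min counted on days 5, 7, 9 and 12; trapezoidal AUC across days, fitted for loss versus DMSO.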

[12] = CCTE_Shafer_MEA_dev_per_burst_interspike_interval: CCTE's Neural Network Formation Assay for Burst Interspike Interval, Shafer Lab (AID 2284044)
Summary of the method: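 Readout is the average time between spikes inside single-electrode bursts, taken as a well mean across bursting electrodes. Cortical neurons from rat developed networks on MEA plates under continuous 12-day exposure; recordings on days 5, 7, 9 and 12 were integrated by trapezoidal AUC.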

[13] = CCTE_Shafer_MEA_dev_burst_duration_mean: CCTE's Neural Network Formation Assay for Mean Burst Duration, Shafer Lab (AID 2284045)
Summary of the method: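 Primary rat cortical neurons on 48-well 16-electrode MEA plates, exposed from day 0 with renewal at DIV 5 and 9; spontaneous activity recorded on days 5, 7, 9, 12. Well-mean burst duration across bursting electrodes, collapsed as trapezoidal AUC; DMSO baseline.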

[14] = CCTE_Shafer_MEA_dev_interburst_interval_mean: CCTE's Neural Network Formation Assay for Mean Interburst Interval, Shafer Lab (AID 2284046);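 also: well-mean interburst interval of bursting electrodes as AUC over four recording days; curve fitted for decrease in interburst interval relative to DMSO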
Summary of the method: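 Primary rat cortical neurons on PEI-coated 48-well MEA plates (laminin added with cells at plating) (16 electrodes/well), exposed from plating day 0 with renewal at DIV 5 and 9. Mean inter-burst interval averaged over bursting electrodes, AUC across days 5, 7, 9, 12; DMSO baseline.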

[15] = CCTE_Shafer_MEA_dev_inter_network_spike_interval_mean: CCTE's Neural Network Formation Assay for Mean Inter-network Spike Interval, Shafer Lab (AID 2284047)
Summary of the method: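 Mean time between consecutive network-spike peaks, recorded extracellularly (adaptive spike detection) on DIV 5, 7, 9 and 12, summarized as trapezoidal AUC. Rat cortical cultures on MEAs dosed continuously days 0–12, re-dosed at feeds; loss-of-signal fit relative to DMSO.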

[16] = CCTE_Shafer_MEA_dev_network_spike_number: CCTE's Neural Network Formation Assay for Number of Network Spikes, Shafer Lab (AID 2284048)
Summary of the method: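 Primary rat cortical neurons on PEI/laminin 48-well MEA plates, dosed from plating day 0 for 12 days, renewed at DIV 5 and 9. Network spike counts recorded DIV 5, 7, 9, 12, collapsed as trapezoidal AUC; DMSO baseline.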

[17] = CCTE_Shafer_MEA_dev_network_spike_peak: CCTE's Neural Network Formation Assay for Mean Number of Electrodes in Network Spike, Shafer Lab (AID 2284049)
Summary of the method: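 Network-spike peak electrode count from recordings on days 5, 7, 9 and 12 was combined as trapezoidal area under the curve. Rat cortical cultures were treated continuously from plating, with compound renewed at each feed (DIV 5, 9); fits versus DMSO.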

[18] = CCTE_Shafer_MEA_dev_spike_duration_mean: CCTE's Neural Network Formation Assay for Mean Spike Duration, Shafer Lab (AID 2284051);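 also: mean network spike duration pooled as area under curve over DIV 5 to 12 recordings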
Summary of the method: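 Spontaneous activity was recorded on days 5, 7, 9 and 12 from rat cortical cultures grown on microelectrode arrays and dosed continuously from day 0, with media and compound renewed after the DIV 5 and 9 recordings. Network-spike duration was collapsed by area under the curve.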

[19] = CCTE_Shafer_MEA_dev_network_spike_duration_std: CCTE's Neural Network Formation Assay for Standard Deviation of Network Spike Duration, Shafer Lab (AID 2284052);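 also: hits are decreases in network spike duration SD versus DMSO vehicle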
Summary of the method: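 Network spike duration variability was collapsed across recordings on days 5, 7, 9 and 12 by trapezoidal area-under-curve and fitted downward against DMSO. Cultures were rat cortical neurons on PEI-coated MEA plates, dosed continuously from plating, refed with compound DIV 5/9.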

[20] = CCTE_Shafer_MEA_dev_per_network_spike_spike_number_mean: CCTE's Neural Network Formation Assay for Mean Number of Spikes in a Network Spike, Shafer Lab (AID 2284053)
Summary of the method: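 Mean spike count within each network spike, taken in a 0.05 s window at its peak, was recorded on days 5, 7, 9 and 12 and integrated as trapezoidal area under the curve. Rat cortical cultures on MEA plates received continuous compound from day 0, refreshed at medium changes on DIV 5 and 9.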

[21] = CCTE_Shafer_MEA_dev_per_network_spike_spike_percent: CCTE's Neural Network Formation Assay for Percent of Spikes in a Network Spike, Shafer Lab (AID 2284054)
Summary of the method: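 Rat primary cortical neurons were grown on 48-well MEA plates (16 electrodes/well), exposed from plating day 0 through day 12, with treatment renewed on DIV 5 and 9. Percent of spikes within 0.05 s network-spike peaks was measured, summarised as AUC across days 5, 7, 9, 12.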

[22] = UKN5_HCS_SBAD2_cell_viability: Viability Assessment in the University of Konstanz (UKN) Leist Lab Neurite Outgrowth Assay in human iPSC-derived immature Dorsal Root Ganglia Neurons (UKN5) (AID 2284056)
Summary of the method: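 iPSC-derived immature peripheral neurons (SBAD2) seeded on Matrigel with CHIR99021, SU5402 and DAPT, dosed 1 h later for 24 h. Viability from Hoechst H-33342 and calcein-AM live staining, high-content imaging; bidirectional fit versus DMSO.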

[23] = CCTE_Shafer_MEA_dev_LDH: CCTE's Lactate Dehydrogenase Assay for Cytotoxicity in the Neural Network Formation Assay, Shafer Lab (AID 2284068; active = hit-call score of the fitted dose curve at least 0.9, where 1 is the maximum;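 also: exposure for twelve days from plating with re-dosing on DIV 5 and 9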)
Summary of the method: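 Primary rat cortical neurons were cultured on PEI-coated MEA plates and exposed from plating through day 12, with compound renewed at medium changes on DIV 5 and 9. LDH activity was read spectrophotometrically; loss of signal versus DMSO indicates reduced viability.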

[24] = UKN5_HCS_SBAD2_neurite_outgrowth: University of Konstanz (UKN) Leist Lab Neurite Outgrowth Assay in human iPSC-derived immature Dorsal Root Ganglia Neurons (UKN5) (AID 2284070); details: actives raise or lower the signal
Summary of the method: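 Human iPSC-derived immature DRG neurons (SBAD2) on Matrigel with CHIR99021 (1.5 uM), SU5402 (5 uM), DAPT (5 uM); compounds added 1 h post-seeding for 24 h. Calcein-AM neurite area imaged; bidirectional fit vs DMSO.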

[25] = UKN2_HCS_IMR90_neural_migration: University of Konstanz (UKN) Leist Lab Neural Crest Cell Migration Assay in human induced IMR90 Pluripotent Stem Cells (UKN2) (AID 2284204); details: actives raise or lower the signal
Summary of the method: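 iPSC-derived IMR90 neural crest cells seeded around stoppers on PLO/laminin/fibronectin; migration started in N2-S medium with EGF/FGF, compounds added after 24 h for 24 h. Migration into cell-free area imaged after calcein-AM/Hoechst staining; bidirectional fit versus DMSO.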

[26] = UKN4_HCS_LUHMES_neurite_outgrowth: University of Konstanz (UKN) Leist Lab Neurite Outgrowth Assay in human LUHMES cells (UKN4) (AID 2284206); details: actives raise or lower the signal
Summary of the method: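 LUHMES neuronal precursors differentiated 2 days, replated without cAMP/GDNF, then exposed to chemicals for 24 h. Neurite area imaged by high-content microscopy after calcein-AM staining; Hoechst H-33342 marks viability. Bidirectional fit versus DMSO.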

Measured: outcome

CC(C)(C)NCC(O)c1cc(O)cc(O)c1 (stereo unspecified)
inactive: all assays above
